PubChem BioAssay AID493035 (The Scripps Research Institute Molecular Screening Center, 2011)
Among all 2,000 compounds or so, about 45 (2%) were called active. The sample holds actives, similar compounds and a random draw of the others, so the mix is not that of the screen.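 The calls were made as follows: active = inhibition above the mean of all tested compounds plus 3 SD (cut at about 49% in these data); inactive = the rest.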

Target: Perilipin-5 (Homo sapiens) + 1-acylglycerol-3-phosphate O-acyltransferase ABHD5 (Homo sapiens) (UniProt Q00G26+Q8WTS1)
Assay: blockers of ABHD5 binding to perilipin-5 – cell lysate, split luciferase complementation, luminescence, NIH validation set, pilot screen (AID 493035);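 also: 0% = DMSO only wells while the 100% control is not stated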
Settings: split G. princeps luciferase complementation, lysates, 4 h; at 7.9 µM, active compounds read high

Perilipin-5 (Homo sapiens) + 1-acylglycerol-3-phosphate O-acyltransferase ABHD5 (Homo sapiens), sequence (Q00G26 whole entry, looked up): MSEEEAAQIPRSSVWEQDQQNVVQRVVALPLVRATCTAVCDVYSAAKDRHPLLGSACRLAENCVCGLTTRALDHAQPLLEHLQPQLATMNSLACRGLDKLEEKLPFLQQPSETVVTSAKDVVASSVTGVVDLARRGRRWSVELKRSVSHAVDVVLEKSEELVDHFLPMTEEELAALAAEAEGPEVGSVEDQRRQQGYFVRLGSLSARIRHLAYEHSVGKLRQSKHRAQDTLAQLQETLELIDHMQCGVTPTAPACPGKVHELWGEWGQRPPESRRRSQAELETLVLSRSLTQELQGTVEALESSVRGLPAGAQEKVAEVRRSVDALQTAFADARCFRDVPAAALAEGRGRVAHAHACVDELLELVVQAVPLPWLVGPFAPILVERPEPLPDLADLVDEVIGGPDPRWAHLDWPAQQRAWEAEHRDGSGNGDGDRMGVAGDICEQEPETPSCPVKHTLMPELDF
Perilipin-5 (Homo sapiens) + 1-acylglycerol-3-phosphate O-acyltransferase ABHD5 (Homo sapiens), sequence (Q8WTS1 whole entry, looked up): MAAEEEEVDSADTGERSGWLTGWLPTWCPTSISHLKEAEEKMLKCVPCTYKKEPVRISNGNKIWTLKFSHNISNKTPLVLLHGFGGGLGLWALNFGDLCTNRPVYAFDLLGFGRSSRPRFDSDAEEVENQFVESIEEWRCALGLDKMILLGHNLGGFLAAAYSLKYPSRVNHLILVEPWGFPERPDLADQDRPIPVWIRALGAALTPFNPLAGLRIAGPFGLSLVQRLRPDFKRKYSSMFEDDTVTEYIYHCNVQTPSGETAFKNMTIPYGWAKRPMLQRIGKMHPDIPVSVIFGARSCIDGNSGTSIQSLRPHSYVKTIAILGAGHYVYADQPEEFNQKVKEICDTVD

| Structure (SMILES) | inhibition |
| --- | --- |
| CC12CCCCN1CCCc1c2[nH]c2ccccc12 (stereo unspecified) | 6.67% (inactive) |
| O=C(O)C1[C@H]2C(=O)N(C3CCCC3)C[C@]23C=C[C@H]1O3 (stereo partly specified) | -13.3% (inactive) |
| COC(=O)c1cc(-c2ccc(C)o2)nc2ccccc12 | 72.8% (active) |
| O=C1C2C3C=CC(C4CC34)C2C(=O)N1/N=C/c1ccc(-c2ccc([N+](=O)[O-])cc2)o1 (stereo unspecified) | -2% (inactive) |
| O=C1CCCCCN1Cc1ccccc1 | 9.82% (inactive) |
| COc1cccc(/C=C/C(=O)c2c(O)cc(C)oc2=O)c1O | 44.4% (inactive) |
| CC(C)C[C@H](NC(=O)[C@@H]1Cc2ccccc2CN1C(=O)OC(C)(C)C)C(=O)NCC1CCC(C(=O)O)CC1 (stereo partly specified) | -1.68% (inactive) |
| COc1ccc(CN2CCCCC2C(=O)Nc2ccc(OC)c(OCC(C)C)c2)cc1OC (stereo unspecified) | -8.58% (inactive) |
| COc1ccc(C(=O)Nc2nc3ccccc3c(=O)[nH]2)cc1 | 0.27% (inactive) |
| COC(=O)c1ccc(C(=O)OC)c(NC(=O)C(C)C)c1 | -13.5% (inactive) |
| Nc1ccc2cn[nH]c2c1 | -10.6% (inactive) |
| COc1ccc(C(=O)Nc2ccccc2C(=O)NC(Cc2c[nH]c3ccccc23)C(=O)O)cc1 (stereo unspecified) | 1.79% (inactive) |
| O=C(c1cccnc1)N1N=C(C2CC2)CC1(O)C(F)(F)F (stereo unspecified) | 2.77% (inactive) |
| CC12CCC(C(=O)N3CCCCC3)([C@H](Br)C1=O)C2(C)C (stereo partly specified) | -4.77% (inactive) |
| O=C(O)c1cc(-c2ccccc2)nc2ccccc12 | -2.12% (inactive) |
| COc1ccc(C2=CC(=O)C=CC2=O)cc1 | 69.1% (active) |
| COc1ccc(C2=NOC(COc3ccc4c(C)cc(=O)oc4c3)C2)c(OC)c1 (stereo unspecified) | 27.1% (inactive) |
| COc1ccc(NC(=O)C2C(=O)N(CCO)C3(C)CC2c2ccccc2O3)cc1 (stereo unspecified) | -8.28% (inactive) |
| N/C(=N\OC(=O)/C=C/c1ccccc1)c1ccc(Br)cc1 | -11.8% (inactive) |
| COC(=O)c1ccc(=O)n(Cc2ccco2)c1 | 18.6% (inactive) |
| CC(=O)N[C@@H](CS)C(=O)O | -2.08% (inactive) |

| Structure (SMILES) | inhibition |
| --- | --- |
| O=C(c1ccc(Cl)cc1)C1CCCN(C(=O)/C=C/c2ccccn2)C1 (stereo unspecified) | 8.56% (inactive) |
| COC(=O)[C@@H](N)CS | 78.9% (active) |
| COc1cccc2cc(-c3ccccc3)c(=O)oc12 | -4.71% (inactive) |
| COc1ccc(-c2nnc(-c3cc4c(ccc5ccccc54)oc3=O)o2)cc1 | 5.2% (inactive) |
| O=C(COc1ccc2c(-c3ccccc3)cc(=O)oc2c1)NCc1cccs1 | 9.91% (inactive) |
| O=C(O)/C=C/c1cccc(OCc2ccccc2)c1 | -15.3% (inactive) |
| CCOC(=O)C(=Cc1ccccc1OC)C(=O)OCC | 47.9% (active) |
| COC(=O)C1=C(C)N(Cc2ccco2)C(=O)/C1=C\c1ccc([N+](=O)[O-])cc1 | 84.5% (active) |
| O=c1nc2sc3ccccc3n2c(=O)n1-c1ccc(Cl)cc1 | 5.72% (inactive) |
| COc1ccc(NC(=O)C2CSC3c4ccccc4C(=O)N23)cc1 (stereo unspecified) | 4.85% (inactive) |
| COc1ccc(Cc2noc(CN(C)CCN3CCc4ccccc4C3)n2)cc1OC | -5.39% (inactive) |
| Cn1cc(/C=C/C(=O)c2ccccc2)c2ccccc21 | 13.7% (inactive) |
| CC(C)Cc1cc(C(=O)N2CCC(N3CCC(C(=O)N4CCCC4)CC3)CC2)n[nH]1 | -3.07% (inactive) |
| Cc1[nH]c2ccccc2c1/C=C/c1nc2ccccc2c(=O)n1CCO | 8.95% (inactive) |
| COc1ccc(-c2nc(NC(C)=O)sc2-c2ccc(OC)cc2)cc1 | 2.96% (inactive) |
| CC(C)C12CN3CC(C(C)C)(CN(C1)C3c1ccccc1O)C2=O (stereo unspecified) | 0.76% (inactive) |
| CCOC(=O)C1=C(C)NC(C)=C(C(=O)OC)C1c1cccc([N+](=O)[O-])c1 (stereo unspecified) | 3.99% (inactive) |
| O=C(c1ccco1)N(CCC(c1ccccc1)c1ccco1)Cc1ccco1 (stereo unspecified) | 58.6% (active) |
| COc1ccccc1-c1ccc(/C=C2/C=C(CC(C)C)OC2=O)o1 | 7.79% (inactive) |
| COc1ccc(/C=C\C(=O)c2c(O)ccc3c(C)cc(=O)oc23)cc1OC | 59.1% (active) |
